Experimental data as given in PubChem BioAssay (NCATS).
Where “and” joins values, the source holds several entries; their conditions need not be identical. Equal values may be shown once. Inconclusive results are not listed. A call without a number means that no potency is given here. Calls of active or inactive are those of the source. Calls follow the shape of the dose curve; as a rule, active = well fitted curve in the direction sought with a large enough effect in the repeat runs; inconclusive = weak or mixed curves; inactive = no such curve, though single readings can be large; an effect the other way counts as inactive or inconclusive.
Potency is read from the fitted curve at half-maximal effect.

The compounds below were run against Cytochrome P450 2D6 (Homo sapiens) (UniProt P10635) (assay: Cytochrome P450 family 2 subfamily D member 6 (CYP2D6) small molecule antagonists: luciferase biochemical (cell-free) qHTS assay (AID 1645840; also: nearly all actives have a fitted effect of over 55% in size)). Conditions: P450-Glo CYP2D6 enzyme, luciferin luminescence, 1 h; series mostly up to 57.4 µM.
Chain of Cytochrome P450 2D6 (Homo sapiens) (P10635 whole entry, looked up): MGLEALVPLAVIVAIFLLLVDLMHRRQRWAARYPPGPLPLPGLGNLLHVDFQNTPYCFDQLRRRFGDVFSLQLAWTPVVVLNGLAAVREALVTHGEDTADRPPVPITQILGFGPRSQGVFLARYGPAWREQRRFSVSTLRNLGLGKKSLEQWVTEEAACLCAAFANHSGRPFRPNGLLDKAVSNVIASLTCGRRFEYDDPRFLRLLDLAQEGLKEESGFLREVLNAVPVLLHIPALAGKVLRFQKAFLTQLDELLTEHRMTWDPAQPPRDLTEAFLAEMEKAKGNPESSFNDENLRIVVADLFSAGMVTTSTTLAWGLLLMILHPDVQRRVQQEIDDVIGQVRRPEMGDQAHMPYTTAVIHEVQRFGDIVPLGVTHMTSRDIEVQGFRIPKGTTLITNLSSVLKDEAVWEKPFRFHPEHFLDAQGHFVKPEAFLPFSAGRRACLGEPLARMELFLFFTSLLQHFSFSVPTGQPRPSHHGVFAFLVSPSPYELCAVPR
In short: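 P450-Glo CYP2D6 system: proluciferin substrate converted by enzyme to luciferin, read by luminescence proportional to activity. Enzyme-substrate mix with compound 10 min at room temperature, then NADPH regeneration 1 h before detection reagent.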
`COCCN(C)Cc1ccc2nc3sc(C(=O)N(C)C4CCCCC4)cn3c2c1` was tested, and the Potency was “inactive”.
In the case of `COCCCNCC1COc2ccccc2O1` (configuration not stated), the Potency is reported as 9.52 µM (active).
With `CCCCC(C)(O)C/C=C/[C@H]1[C@H](O)CC(=O)[C@@H]1CCCCCCC(=O)OC` (some centres not stated) the Potency was 10.7 µM (active).
In the case of `Cc1cc(N2CCCCC2)nc2ccccc12`, the Potency is reported as 10.7 µM (active).
`c1ccc(C(OC2CCN(CCCc3nn[nH]n3)CC2)c2ccccc2)cc1` was tested, and the Potency was 6.01 µM (active).
In the case of `Cc1nn(C)c(COc2ccc(N3CCN(S(=O)(=O)N(C)C)CC3)cc2)c1-c1cccc2c(CCCOc3cccc4ccccc34)c(C(=O)O)n(CCN3CCOCC3)c12`, the Potency is reported as “inactive”.
For `CC[C@@H](c1ccc(F)c(F)c1)n1c(C(=O)OC)c(-c2ccno2)[nH]c1=S`, the Potency was “inactive”.
`COC(=O)CCC(=O)CN` was tested, and the Potency was “inactive”.
`COc1ccc2cc(OCC3(C(=O)O)CN(C(=O)c4ccc(F)cc4)C3)ccc2c1` was tested, and the Potency was “inactive”.
For `CCCCN(CCCC)C(=O)CN1C[C@H](c2ccc3c(c2)OCO3)[C@@H](C(=O)O)[C@@H]1c1ccc(OC)cc1`, the Potency was 19 µM (active).
`O=C(O)c1cc(=O)c2c3nc4ccccc4oc-3cc(=O)c2[nH]1` was tested, and the Potency was 1.9 µM (active).
In the case of `O=C(c1ccc(C#Cc2cccc(F)c2)cn1)N1CC2CC2C1` (configuration not stated), the Potency is reported as 16.9 µM (active).
In the case of `O=C(O)c1n[nH]c2c1C[C@H]1C[C@@H]21`, the Potency is reported as “inactive”.
`O=C1C[C@@H](c2ccc(O)cc2)Oc2cc(O)ccc21` was tested, and the Potency was “inactive”.
With `O=S(=O)(NC1CCNCC1)c1cc(S(=O)(=O)c2ccccc2)ccc1C(F)(F)F` the Potency was “inactive”.
With `O=C(O)CCC(=O)C(=O)O` the Potency was “inactive”.
With `O=C1CC(c2ccc([N+](=O)[O-])cc2)=NN1c1ccccc1` the Potency was “inactive”.
`CC(C)N=c1cc2n(-c3ccc(Cl)cc3)c3ccccc3nc-2cc1Nc1ccc(Cl)cc1` was tested, and the Potency was 1.34 µM (active).
`O=C(NCC(=O)N1CC[C@H](NC2CCC(O)(c3ccc(-c4ncccn4)cn3)CC2)C1)c1cccc(C(F)(F)F)c1` (some centres not stated) was tested, and the Potency was “inactive”.
In the case of `CNC1CCN(C(Cc2cccc(-c3ccncc3)c2)C(=O)c2sc3c(F)ccc(F)c3c2Cl)CC1` (configuration not stated), the Potency is reported as 0.19 µM (active).
In the case of `COc1cccc2c1CCC[C@H]2CN(C)CCc1ccc2ccoc2c1`, the Potency is reported as 0.0535 µM (active).
In the case of `c1nc(NC2CCCCCC2)c2cc(CNC[C@H]3CCCO3)sc2n1`, the Potency is reported as 19 µM (active).
In the case of `COc1c(C)c(C(=O)c2ccc(N)c(C(=O)O)c2)n2ccccc12`, the Potency is reported as “inactive”.
For `OCC(S)CS` (configuration not stated), the Potency was 16.9 µM (active).
In the case of `Cc1c(C)c2c(c(C)c1O)CC[C@@](C)(CCC[C@H](C)CCC[C@H](C)CCCC(C)C)O2`, the Potency is reported as “inactive”.
With `c1ccc(Nc2nc3c(s2)CCCc2[nH]ncc2-3)nc1` the Potency was 26.8 µM (active).
With `CCOc1ccc(C(Nc2ccccn2)c2ccc3ccc(C)nc3c2O)cc1C` (configuration not stated) the Potency was “inactive”.
With `COc1cc2c(Nc3ccc(Cl)c(Cl)c3F)ncnc2cc1OCC1C[C@@H]2CN(C)C[C@@H]2C1` (some centres not stated) the Potency was 16.9 µM (active).
For `Clc1cc(Cl)c(OCC#CI)cc1Cl`, the Potency was 0.674 µM (active).
With `O=C(C1CC1)N1CC[C@@H](Cc2n[nH]c(=O)n2-c2ccc(-c3ccc4occc4c3)cc2)C1` the Potency was 13.5 µM (active).
With `Nc1nc(N)c2nc(CNc3ccc(C(=O)N[C@@H](CCC(=O)O)C(=O)O)cc3)cnc2n1` the Potency was “inactive”.
With `Nc1c(N=Nc2ccc(-c3ccc(N=Nc4cc(S(=O)(=O)O)c5ccccc5c4N)cc3)cc2)cc(S(=O)(=O)O)c2ccccc12` the Potency was 7.56 µM (active).
In the case of `CNc1nc(Nc2cnn([C@H]3CCN(C4COC4)C[C@@H]3F)c2Cl)ncc1C(F)(F)F`, the Potency is reported as “inactive”.
For `O=C(Nc1ccc(Br)cc1)c1cc(Br)c(Br)s1`, the Potency was 9.52 µM (active).
With `C[C@@H]1[C@H](O)[C@@H](C)/C=C/C=C\C=C\C=C\C=C\C=C\C=C\[C@H](O[C@@H]2O[C@H](C)[C@@H](O)[C@H](N)[C@@H]2O)C[C@@H]2O[C@](O)(C[C@@H](O)C[C@@H](O)[C@H](O)CC[C@@H](O)C[C@@H](O)CC(=O)O[C@H]1C)C[C@H](O)[C@H]2C(=O)O` (stereo in doubt) the Potency was “inactive”.
`COC(=O)[C@H](CC1C=NC=N1)NCC12CC3CC(CC(C3)C1)C2` (some centres not stated) was tested, and the Potency was “inactive”.
For `FC(F)(F)c1cc(C(F)(F)F)c2ccc3nc(-c4nnco4)cn3c2n1`, the Potency was “inactive”.
For `N[C@@H](CC(=O)N1CCn2c(nnc2C(F)(F)F)C1)Cc1[nH]nc2c(F)c(F)ccc12`, the Potency was “inactive”.
In the case of `N#Cc1ccc2[nH]c(O)c(-c3ccc(CN4CCOCC4)cn3)c2c1`, the Potency is reported as 12 µM (active) and 6.74 µM (active).
`NC(=O)c1ncn(C2OC(CO)C(O)C2O)n1` (configuration not stated) was tested, and the Potency was “inactive”.

What follows are compounds tested against Cytochrome P450 3A4 (Homo sapiens) (UniProt P08684) (assay: Cytochrome P450 family 3 subfamily A member 4 (CYP3A4) small molecule antagonists: luciferase qHTS assay (AID 1645841; also: nearly all actives have a fitted effect of over 45% in size)). Conditions: P450-Glo CYP3A4 enzyme assay, luciferin luminescence; series mostly up to 57.4 µM.
Chain of Cytochrome P450 3A4 (Homo sapiens) (P08684 whole entry, looked up): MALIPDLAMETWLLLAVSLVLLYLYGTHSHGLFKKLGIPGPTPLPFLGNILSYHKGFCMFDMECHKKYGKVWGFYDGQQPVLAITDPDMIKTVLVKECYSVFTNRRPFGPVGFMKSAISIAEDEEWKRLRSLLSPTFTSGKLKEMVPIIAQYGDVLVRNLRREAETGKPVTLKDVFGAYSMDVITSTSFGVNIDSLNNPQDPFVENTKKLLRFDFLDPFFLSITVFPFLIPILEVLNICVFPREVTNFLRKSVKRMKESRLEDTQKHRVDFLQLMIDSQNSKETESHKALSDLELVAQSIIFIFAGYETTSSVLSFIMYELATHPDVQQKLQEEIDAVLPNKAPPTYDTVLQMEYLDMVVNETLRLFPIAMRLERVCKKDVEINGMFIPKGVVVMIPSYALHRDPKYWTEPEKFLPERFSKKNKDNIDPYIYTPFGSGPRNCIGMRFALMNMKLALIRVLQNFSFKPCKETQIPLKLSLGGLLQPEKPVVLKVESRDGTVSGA
In short: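 P450-Glo CYP3A4 enzyme with proluciferin substrate preincubated 10 min with compound at room temperature, then NADPH regeneration 1 h. Luciferin detection reagent added for 20 min; luminescence recorded. Ketoconazole positive control.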
In the case of `COCCN(C)Cc1ccc2nc3sc(C(=O)N(C)C4CCCCC4)cn3c2c1`, the Potency is reported as “inactive”.
In the case of `c1ccc(C(OC2CCN(CCCc3nn[nH]n3)CC2)c2ccccc2)cc1`, the Potency is reported as “inactive”.
With `CNC1CCN(C(Cc2cccc(-c3ccncc3)c2)C(=O)c2sc3c(F)ccc(F)c3c2Cl)CC1` (configuration not stated) the Potency was 0.12 µM (active).
For `COc1cc2c(Nc3ccc(Cl)c(Cl)c3F)ncnc2cc1OCC1C[C@@H]2CN(C)C[C@@H]2C1` (some centres not stated), the Potency was “inactive”.
In the case of `O=C(C1CC1)N1CC[C@@H](Cc2n[nH]c(=O)n2-c2ccc(-c3ccc4occc4c3)cc2)C1`, the Potency is reported as 6.74 µM (active).
`Nc1nc(N)c2nc(CNc3ccc(C(=O)N[C@@H](CCC(=O)O)C(=O)O)cc3)cnc2n1` was tested, and the Potency was “inactive”.
With `CNc1nc(Nc2cnn([C@H]3CCN(C4COC4)C[C@@H]3F)c2Cl)ncc1C(F)(F)F` the Potency was “inactive”.
